# Measured values published in PubChem BioAssay (NCATS).
# Unmarked numbers belong to inactive results. Results filed as inconclusive are left out. A call without a number means that no potency is given here. Active and inactive are the calls of the source. Calls come from the whole dose curve; as a rule, active = well fitted curve in the direction sought with a large enough effect; inconclusive = small, poorly fitted or top-dose-only effect, or another doubt; inactive = no such curve, though single readings can be large; an effect the other way counts as inactive or inconclusive.
# How the values were obtained:
# [1] = Quantitative High-Throughput drug screen in 47 multiple myeloma cell lines against the NCATS MIPE library collection: XG1_PLB cell viability assay (AID 1919866); note: nearly all actives have a fitted effect of over 35% in size; note: potency is the fitted concentration of half-maximal effect
# Outline: (§1)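 MIPE 4.0 approved/investigational drugs; 500 cells/well; 48 h 37 °C humidified 5% CO2; CTG luminescence readout; DMSO = 100%, media = 0% viability.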
# [2] = Quantitative High-Throughput drug screen in 47 multiple myeloma cell lines against the NCATS MIPE library collection: UTMC2_PLB cell viability assay (AID 1919868); conditions: CellTiter-Glo ATP luminescence, 48 h; viability (% of DMSO control): at 45.8 µM (top of the series); note: nearly all actives have a fitted effect of over 55% in size; note: potency is the fitted concentration of half-maximal effect
# Outline: as §1
# [3] = Quantitative High-Throughput drug screen in 47 multiple myeloma cell lines against the NCATS MIPE library collection: PE2_PLB cell viability assay (AID 1919869); note: nearly all actives have a fitted effect of over 35% in size; note: potency is the fitted concentration of half-maximal effect
# Outline: as §1
# [4] = Quantitative High-Throughput drug screen in 47 multiple myeloma cell lines against the NCATS MIPE library collection: PCM6_Riken cell viability assay (AID 1919870); note: nearly all actives have a fitted effect of over 30% in size; note: potency is the fitted concentration of half-maximal effect
# Outline: as §1
# [5] = Quantitative High-Throughput drug screen in 47 multiple myeloma cell lines against the NCATS MIPE library collection: OPM2_DSMZ cell viability assay (AID 1919872); note: nearly all actives have a fitted effect of over 30% in size; note: potency is the fitted concentration of half-maximal effect
# Outline: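 Viability readout: CellTiter-Glo luminescence following 5 min room-temperature incubation with reagent. Prior exposure: 48 h, 37C, humidified 5% CO2, 500 cells per well.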
# [6] = Quantitative High-Throughput drug screen in 47 multiple myeloma cell lines against the NCATS MIPE library collection: KMS11_JCRBsus cell viability assay (AID 1919873); note: nearly all actives have a fitted effect of over 50% in size; note: potency is the fitted concentration of half-maximal effect
# Outline: as §1
# [7] = Quantitative High-Throughput drug screen in 47 multiple myeloma cell lines against the NCATS MIPE library collection: KMS28BM_JCRB cell viability assay (AID 1919874); note: nearly all actives have a fitted effect of over 35% in size; note: potency is the fitted concentration of half-maximal effect
# Outline: as §1
# [8] = Quantitative High-Throughput drug screen in 47 multiple myeloma cell lines against the NCATS MIPE library collection: RPMI8226_ATCC cell viability assay (AID 1919871); note: nearly all actives have a fitted effect of over 30% in size; note: potency is the fitted concentration of half-maximal effect
# Outline: as §1
# [9] = biological target: Cytochrome P450 3A4 (Homo sapiens) (UniProt P08684); assay: qHTS for inhibitors of CYP3A4 against the NCATS DSHEA and TCM libraries (AID 1919971);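 note: inhibition lowers luminescence from luciferin made by CYP3A4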
# Chain of Cytochrome P450 3A4 (Homo sapiens) (P08684 whole entry, looked up, canonical isoform): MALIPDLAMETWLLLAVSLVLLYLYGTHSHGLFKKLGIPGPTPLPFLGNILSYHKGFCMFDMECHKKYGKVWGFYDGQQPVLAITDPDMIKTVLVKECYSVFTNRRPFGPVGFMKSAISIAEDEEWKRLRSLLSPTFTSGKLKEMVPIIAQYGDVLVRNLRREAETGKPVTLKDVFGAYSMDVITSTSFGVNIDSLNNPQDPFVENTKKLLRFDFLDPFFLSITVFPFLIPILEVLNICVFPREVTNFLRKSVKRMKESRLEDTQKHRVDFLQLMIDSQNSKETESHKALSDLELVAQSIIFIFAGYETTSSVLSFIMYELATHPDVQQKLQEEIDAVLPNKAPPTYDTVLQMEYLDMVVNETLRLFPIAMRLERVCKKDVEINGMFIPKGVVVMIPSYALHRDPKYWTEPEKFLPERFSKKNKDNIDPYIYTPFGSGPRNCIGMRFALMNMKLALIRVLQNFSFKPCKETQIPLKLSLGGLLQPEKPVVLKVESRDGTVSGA
# Outline: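 Read-out is luminescence after P450-Glo detection (30 min, RT). Before that: 15 min compound–enzyme preincubation, then 30-45 min reaction with 1x NADPH regeneration solution, substrate concentration isoform-specific.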
# [10] = biological target: Cytochrome P450 2D6 (Homo sapiens) (UniProt P10635); assay: qHTS for inhibitors of CYP2D6 against the NCATS DSHEA and TCM libraries (AID 1919972)
# Chain of Cytochrome P450 2D6 (Homo sapiens) (P10635 whole entry, looked up): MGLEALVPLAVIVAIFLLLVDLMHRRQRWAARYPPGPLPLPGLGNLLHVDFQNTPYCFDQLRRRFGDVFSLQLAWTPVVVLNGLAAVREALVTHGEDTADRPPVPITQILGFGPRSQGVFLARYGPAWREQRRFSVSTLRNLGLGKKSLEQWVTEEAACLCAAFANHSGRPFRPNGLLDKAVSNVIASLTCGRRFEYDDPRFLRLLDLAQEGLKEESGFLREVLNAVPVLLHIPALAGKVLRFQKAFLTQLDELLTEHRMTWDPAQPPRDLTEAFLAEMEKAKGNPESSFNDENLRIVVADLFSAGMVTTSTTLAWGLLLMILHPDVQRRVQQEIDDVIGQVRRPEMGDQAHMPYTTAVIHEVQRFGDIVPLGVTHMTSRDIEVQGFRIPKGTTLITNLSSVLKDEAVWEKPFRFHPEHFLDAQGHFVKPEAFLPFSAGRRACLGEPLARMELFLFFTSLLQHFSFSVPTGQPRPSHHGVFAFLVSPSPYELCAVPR
# Outline: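 Luminescent P450-Glo read-out of CYP2D6 turnover of a luciferin substrate after NADPH-driven reaction of 30-45 min at room temperature. Compounds were first preincubated 15 min with enzyme at titrated concentrations; quinidine was the intraplate control.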
# [11] = KB-3-1 P-gp reporter qHTS against the NCATS DSHEA and TCM libraries (AID 1919975)
# Outline: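 CellTiter-Glo luminescence viability readout; KB-3-1 parental cells, 500/well, attached ~4 h, then compound for ~72 h, 37C, 5% CO2. Bortezomib intraplate control.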
# [12] = qHTS Counterscreen for compound interference against the NCATS DSHEA and TCM libraries (AID 1919978); conditions: firefly luciferase detection reagent interference, luminescence;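 note: compounds preincubated with 1 µM D-luciferin or buffer before detection reagent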
# Outline: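 Luminescence counterscreen for detection-kit interference: compounds at 19.5 nM–39.8 uM final, 15 min RT with 1 uM D-luciferin or buffer only; detection reagent added, 30 min RT, then read.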
# [13] = Dual reporter qHTS for agonist of Pregnane X Receptor (hPXR) against the NCATS DSHEA and TCM libraries: Fluorescence readout (AID 1920058)
# Outline: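 HepG2 hPXR-Luc, 2000 cells/well, 5 h attach; cpds ~24 h, 37 °C/5% CO2; CellTiter-Fluor 1 h; fluor. Ex/Em 405/540 nm = viability.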
# [14] = biological target: Nuclear receptor subfamily 1 group I member 2 (Homo sapiens) (UniProt O75469); assay: Dual reporter qHTS for agonist of Pregnane X Receptor (hPXR) against the NCATS DSHEA and TCM libraries: Luminescence readout (AID 1920059); note: potency is the fitted concentration of half-maximal effect
# Chain of Nuclear receptor subfamily 1 group I member 2 (Homo sapiens) (O75469 whole entry, looked up): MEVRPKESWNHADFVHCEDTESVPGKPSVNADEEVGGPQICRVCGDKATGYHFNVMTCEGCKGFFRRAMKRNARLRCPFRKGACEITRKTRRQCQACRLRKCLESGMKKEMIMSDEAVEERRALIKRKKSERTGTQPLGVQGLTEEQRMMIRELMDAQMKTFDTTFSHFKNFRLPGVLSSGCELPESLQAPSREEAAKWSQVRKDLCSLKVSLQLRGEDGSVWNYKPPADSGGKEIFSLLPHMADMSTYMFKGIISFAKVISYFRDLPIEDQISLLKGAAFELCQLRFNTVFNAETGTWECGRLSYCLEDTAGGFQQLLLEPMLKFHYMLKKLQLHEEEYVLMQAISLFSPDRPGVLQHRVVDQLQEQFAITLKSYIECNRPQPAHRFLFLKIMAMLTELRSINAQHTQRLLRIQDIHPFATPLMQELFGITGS
# Outline: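 hPXR-LucHepG2 cells in phenol red-free DMEM with 5% charcoal-stripped FBS, 2000 cells/well, attached 5 h, then exposed 24 h at 37C to compounds; rifampicin as positive agonist control (2.8 nM–92 uM). Luciferase luminescence read.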
# [15] = biological target: Nuclear receptor subfamily 1 group I member 2 (Homo sapiens) (UniProt O75469); assay: Dual reporter qHTS for antagonist of Pregnane X Receptor (hPXR) against the NCATS DSHEA and TCM libraries: Luminescence Readout (AID 1920060);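 note: HepG2 cells carrying hPXR luciferase reporter stimulated with rifampicin at 2 µM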
# Outline: (§2)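 Antagonist mode: rifampicin 2 uM final co-added with compounds to hPXR-LucHepG2 cells for 24 h at 37C. Viability by CellTiter-Fluor, Ex/Em 405/540 nm, 1 h; reporter by ONE-Glo luminescence.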
# [16] = Dual reporter qHTS for antagonist of Pregnane X Receptor (hPXR) against the NCATS DSHEA and TCM libraries: Fluorescence Readout (AID 1920061)
# Outline: as §2
smiles,measurement,setting,value
CC1CNc2c(cccc2S(=O)(=O)N[C@@H](CCCN=C(N)N)C(=O)N2CC[C@@H](C)C[C@@H]2C(=O)O)C1 (stereo partly drawn),Potency,[1],inactive
same,Potency,[2],inactive
same,Potency,[3],inactive
same,Potency,[4],inactive
same,Potency,[5],inactive
same,Potency,[6],inactive
same,Potency,[7],inactive
CC[C@H](C=C[C@@H](C)[C@H]1CC[C@H]2[C@@H]3CC=C4C[C@@H](O)CC[C@]4(C)[C@@H]3CC[C@]12C)C(C)C,Potency,[1],1.02 µM (active)
same,Potency,[2],inactive
same,Potency,[3],0.0575 µM (active)
same,Potency,[4],0.575 µM (active)
same,Potency,[5],inactive
same,Potency,[6],5.12 µM (active)
NC(=O)c1noc([C@H](CCCC2CCCCC2)CC(=O)NO)n1,Potency,[1],16.6 µM (active)
same,Potency,[3],18.7 µM (active)
same,Potency,[4],16.6 µM (active)
same,Potency,[8],10.5 µM (active)
same,Potency,[5],20.9 µM (active)
same,Potency,[7],inactive
CN1CCN(c2ncc(-c3cc(Cl)cc(Cl)c3Cl)c(N)n2)CC1,Potency,[1],7.43 µM (active)
same,Potency,[2],inactive
same,Potency,[3],10.5 µM (active)
same,Potency,[6],inactive
same,Potency,[7],inactive
Cc1ccc(C2=Nc3ccc(Cl)cc3OC2)cc1,Potency,[1],inactive
same,Potency,[3],inactive
same,Potency,[4],7.43 µM (active)
same,Potency,[8],1.87 µM (active)
same,Potency,[5],inactive
same,Potency,[7],inactive
O=C(c1ccc(C(=O)N2CCC(N3CCCC3)CC2)c(Nc2ccccc2)c1)N1CCC(N2CCCC2)CC1,Potency,[1],inactive
same,Potency,[2],inactive
same,Potency,[3],inactive
same,Potency,[8],inactive
same,Potency,[6],inactive
Cc1ccc2c(c1)C(=O)[C@]1(O)CCN(c3ccccc3)C1=N2,Potency,[1],inactive
same,Potency,[2],4.69 µM (active)
same,Potency,[3],inactive
same,Potency,[4],inactive
same,Potency,[5],inactive
same,Potency,[7],10.5 µM (active)
N[C@@H](CC(=O)N1CCn2c(nnc2C(F)(F)F)C1)Cc1cc(F)c(F)cc1F,Potency,[1],inactive
same,Potency,[3],3.72 µM (active)
same,Potency,[4],inactive
same,Potency,[8],inactive
same,Potency,[5],inactive
same,Potency,[6],inactive
same,Potency,[7],4.69 µM (active)
CC(C)(CO)[C@@H](O)C(=O)NCCC(=O)O,Potency,[1],inactive
same,Potency,[3],inactive
same,Potency,[4],16.6 µM (active)
same,Potency,[8],inactive
same,Potency,[5],inactive
same,Potency,[6],inactive
same,Potency,[7],inactive
same,outcome,[9],inactive
same,outcome,[10],inactive
same,outcome,[11],inactive
same,max response,[12],-1.56%
same,Potency,[13],inactive
same,Potency,[14],11.2 µM (active)
same,outcome,[15],inactive
same,outcome,[16],inactive
CN1CCC(COc2cnc(-c3cccc(Cn4nc(-c5cccc(C#N)c5)ccc4=O)c3)nc2)CC1,Potency,[1],0.332 µM (active)
same,Potency,[2],0.526 µM (active)
same,Potency,[3],1.05 µM (active)
same,Potency,[4],0.372 µM (active)
same,Potency,[5],inactive
same,Potency,[7],inactive
O=C(Nc1cccc2c(=O)cc(-c3nn[nH]n3)oc12)c1ccc(OCCCCc2ccccc2)cc1,Potency,[1],26.4 µM (active)
same,Potency,[2],14.8 µM (active)
same,Potency,[3],26.4 µM (active)
same,Potency,[5],inactive
same,Potency,[6],23.5 µM (active)
CCOC(=O)[C@@H](N)CCC(=O)N[C@@H](CSCc1ccccc1)C(=O)N[C@@H](C(=O)OCC)c1ccccc1,Potency,[1],23.5 µM (active)
same,Potency,[2],23.5 µM (active)
same,Potency,[3],20.9 µM (active)
same,Potency,[8],inactive
same,Potency,[6],inactive
same,Potency,[7],inactive
CC(NCCc1ccc(O)cc1)C(O)c1ccc(O)cc1 (stereo not drawn),Potency,[1],inactive
same,Potency,[3],inactive
same,Potency,[4],inactive
same,Potency,[8],inactive
same,Potency,[5],inactive
same,Potency,[6],inactive
same,Potency,[7],inactive
C[C@@H]1[C@H](C)CC[C@]2(C(=O)O)CC[C@]3(C)C(=CC[C@@H]4[C@@]5(C)CC[C@H](O)C(C)(C)[C@H]5CC[C@]43C)[C@@H]12,Potency,[1],1.36 µM (active)
same,Potency,[3],inactive
same,Potency,[4],12.1 µM (active)
same,Potency,[8],27 µM (active)
same,Potency,[5],42.9 µM (active)
same,Potency,[6],inactive
C=CC[N+]1([C@H]2C[C@H]3[C@@H]4CC[C@H]5C[C@H](O)[C@@H](N6CCOCC6)C[C@]5(C)[C@@H]4CC[C@]3(C)[C@H]2OC(C)=O)CCCC1,Potency,[1],inactive
same,Potency,[2],inactive
same,Potency,[3],inactive
same,Potency,[4],inactive
same,Potency,[5],inactive
same,Potency,[6],inactive
same,Potency,[7],inactive
CCC(=C(CC)c1ccc(O)cc1)c1ccc(O)cc1,Potency,[1],14.8 µM (active)
same,Potency,[3],18.7 µM (active)
same,Potency,[4],18.7 µM (active)
same,Potency,[8],29.6 µM (active)
same,Potency,[5],26.4 µM (active)
same,Potency,[6],14.8 µM (active)
same,Potency,[7],16.6 µM (active)
O=C1CCCC(=O)C1C(=O)c1ccc(C(F)(F)F)cc1[N+](=O)[O-],Potency,[1],inactive
same,Potency,[3],inactive
same,Potency,[4],inactive
same,Potency,[6],inactive
same,Potency,[7],inactive
Cc1cc(NC(=O)Nc2ccc(N(C)C)cc2)c2cc(F)cc(F)c2n1,Potency,[1],3.32 µM (active)
same,Potency,[2],inactive
same,Potency,[3],inactive
same,Potency,[4],inactive
same,Potency,[7],inactive
O=C(O)CCC=CCC[C@@H]1[C@H](N2CCCCC2)[C@@H](O)C[C@@H]1OCc1ccc(-c2ccccc2)cc1,Potency,[1],inactive
same,Potency,[2],inactive
same,Potency,[3],inactive
same,Potency,[8],inactive
same,Potency,[5],inactive
same,Potency,[6],inactive
